Rows were chosen to be rich in hits. Some 3% of all compounds tested hit in one or more screens of this group.
PPC-1+TRAIL kill – PPC-1 cancer cell killing with TRAIL present | PPC-1 cells + TRAIL, ATPLite viability luminescence | cell killing (% activity), % at 4 µM or 5 µM | 220,000 tested, 0.41% active | AID 1443;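 active = cell killing above 50% in the first pass at 4 µM, then a duplicate retest at 5 µM averaging 50% or more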
SENP7 block – SENP7 protease inhibition; inhibition, % at 5 µM; 330,000 tested, 1.5% active; AID 434973; recombinant SENP7, Z-RLRGG-aminoluciferin luminescence, 40 min; Q9BQF6;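 active = inhibition above about 50% at the single test dose, limit read from the data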
SENP8 block-1 – SENP8 protease inhibition | Q96LD8 | purified SENP8, Z-RLRGG-aminoluciferin cleavage, luminescence | inhibition, % at 10 µM | 330,000 tested, 1.2% active | AID 2540; in the data active = inhibition above about 50%
SENP6 inh – inhibitors of human SENP6 protease; inhibition, % at 10 µM; 330,000 tested, 1.8% active; Q9GZR1; Recombinant SENP6 catalytic domain, aminoluciferin luminescence; AID 2599;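 active = inhibition above about 50% at the single tested dose, limit read from the data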
Target sequence (Q9GZR1 628-1112 limits assumed): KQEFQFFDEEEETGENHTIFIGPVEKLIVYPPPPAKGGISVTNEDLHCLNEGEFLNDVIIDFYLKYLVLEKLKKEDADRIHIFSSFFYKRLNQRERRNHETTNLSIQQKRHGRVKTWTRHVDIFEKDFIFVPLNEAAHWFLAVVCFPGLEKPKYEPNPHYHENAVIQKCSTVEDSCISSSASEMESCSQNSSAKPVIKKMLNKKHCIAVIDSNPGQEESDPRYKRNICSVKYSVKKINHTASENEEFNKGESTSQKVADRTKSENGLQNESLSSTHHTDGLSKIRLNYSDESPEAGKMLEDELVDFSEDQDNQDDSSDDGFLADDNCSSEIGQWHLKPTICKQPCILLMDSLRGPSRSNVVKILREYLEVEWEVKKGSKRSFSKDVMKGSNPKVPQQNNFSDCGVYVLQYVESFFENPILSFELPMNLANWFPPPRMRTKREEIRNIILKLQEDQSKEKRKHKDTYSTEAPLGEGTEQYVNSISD
TRAIL sens C8 – sensitizes caspase-8 expressing cells to TRAIL; NB7+C8 cells + TRAIL, ATPlite viability luminescence; inhibition (viability loss, TRAIL sensitization), % at 10 µM; 360,000 tested, 1% active;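 active = compounds causing at least 50% loss of cell viability in the single-dose screen, relative to plate controls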
SENP8 block-2 – blocks human SENP8 cleavage of Nedd8 substrate; Q96LD8; AID 602440; 360,000 tested, 0.64% active; recombinant SENP8, Nedd8 substrate fluorescence; inhibition, % at 20 µM; in the data active = inhibition mostly above about 40%, no sharp cut-off; inactive = mostly below about 27%
SENP8 confirm – confirmation of human SENP8 protease inhibitors. inhibition, % at 12.5 µM. shares compounds with SENP7 block. 6,200 tested, 40% active. Recombinant SENP8, Z-RLRGG-aminoluciferin luminescence, 60 min. AID 488912;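 active = mean inhibition across replicates above about 50%, limit read from the data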
SENP6 conf – confirmation of human SENP6 protease inhibitors. 6,200 tested, 58% active. shares compounds with SENP7 block. AID 488915. inhibition, % at 12.5 µM. recombinant SENP6, Z-RLRGG-aminoluciferin luminescence
SENP7 conf – human SENP7 inhibition, confirmed | shares compounds with SENP7 block | inhibition, % at 12.5 µM | recombinant SENP7, Z-RLRGG-aminoluciferin luminescence, 40 min | 6,200 tested, 69% active
Casp3 SENP sel – caspase-3 inhibition (SENP selectivity assay); 6,200 tested, 60% active; inhibition, % at 12.5 µM; purified caspase-3, Z-DEVD-aminoluciferin luminescence, 60 min; AID 488918; shares compounds with SENP7 block;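 active = mean inhibition above about 50%, limit read from the data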
Target sequence (P42574 28-227 limits assumed): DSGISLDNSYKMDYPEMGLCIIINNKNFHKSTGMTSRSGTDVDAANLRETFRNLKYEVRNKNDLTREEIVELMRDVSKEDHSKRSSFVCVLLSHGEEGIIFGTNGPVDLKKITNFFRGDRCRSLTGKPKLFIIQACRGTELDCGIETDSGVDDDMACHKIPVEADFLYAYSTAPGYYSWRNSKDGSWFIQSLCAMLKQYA
Luc interf – luminescence interference (SENP counter-screen); inhibition, % at 12.5 µM; shares compounds with SENP7 block; 6,200 tested, 39% active; Pre-incubated SENP8/Z-RLRGG-aminoluciferin, luciferase luminescence interference;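 active = mean inhibition above about 50% when retested at one dose, limit read from the data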
Hits are given with their value; 0 = inactive; - = no result shown.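 The calls were made as follows, unless noted: active = mean inhibition above about 50% in the one-dose retest (limit read from the data); inactive = the rest.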

SMILES	PPC-1+TRAIL kill	SENP7 block	SENP8 block-1	SENP6 inh	TRAIL sens C8	SENP8 block-2	SENP8 confirm	SENP6 conf	SENP7 conf	Casp3 SENP sel	Luc interf
CC(=O)Nc1nc2ccc(Br)cc2s1	0	70	56	80	0	0	72	69	92	74	59
COc1cc2nc(N(CCCN(C)C)C(=O)c3ccc(C(=O)c4ccccc4)cc3)sc2cc1OC	-	0	0	0	0	0	-	-	-	-	-
Cc1ccc(N2C(=O)N(CC(=O)Nc3cc(F)ccc3C)C(=O)C2C)cc1 (centres undefined)	-	0	0	0	0	0	-	-	-	-	-
COc1ccc(-c2nc(SC(CC(=O)NCCN3CCOCC3)c3cccs3)n[nH]2)cc1 (centres undefined)	0	0	0	0	0	0	-	-	-	-	-
O=C1CCC(O)CCN1CCSc1ccccc1 (centres undefined)	-	0	0	0	0	0	-	-	-	-	-
O=C(NCCN1CCCC1)c1ccccc1Cl	0	0	0	0	0	0	-	-	-	-	-
O=C(c1cc(-c2ccc(Br)cc2)on1)N1CCOCC1	-	0	0	53	0	0	0	0	0	0	0
Cn1c2ccccc2c(=O)c2cc(C#Cc3ccccn3)ccc21	-	81.9	83.4	87.9	0	0	0	0	0	0	0
CN(C)CCNc1ncnc2c1ncn2[C@H]1CN(Cc2ccc(Cl)cc2)C[C@@H](CO)O1	-	-	-	-	0	0	-	-	-	-	-
c1ccc(CN2CCOCCOCCOCCOCC2)cc1	0	0	0	0	0	0	-	-	-	-	-
Cn1cccc1C(=O)NCc1ccc(Cl)cc1	-	0	0	0	0	0	-	-	-	-	-
Cc1ccccc1Nc1nnc(SCC2CCCCO2)s1 (centres undefined)	0	87	77	90	0	0	81	82	97	88	77
C=CCNC(=S)Nc1ccc2nsnc2c1	0	0	0	60	0	0	0	0	0	0	0
COc1cccc(N2CC(C(=O)Nc3nnc(SCC(=O)Nc4ccc(NC(C)=O)cc4)s3)CC2=O)c1 (centres undefined)	-	0	0	0	0	0	-	-	-	-	-
O=C(NN=Cc1ccc(O)cc1)C(=O)NN=Cc1ccc(O)cc1	-	-	-	-	0	0	-	-	-	-	-
O=C(Nc1ccc(Br)cc1)Nc1ccccc1Cl	0	93.5	67.5	80.7	0	0	0	68.3	90.3	0	0
CC(C)C(NC(=O)Cc1ccccc1)C(=O)N1CCN(c2cccc(Cl)c2)CC1 (centres undefined)	-	0	0	0	0	0	-	-	-	-	-
CN(C)CCCN(C(=O)COc1ccccc1)c1nc2c(F)cccc2s1	0	61	0	0	0	0	0	0	0	0	0
Cc1ccc2c(c1)COc1c3ccc(C(=O)NC(C)C)cc3nn1-2	0	0	0	0	0	0	-	-	-	-	-
Fc1ccc(-c2cn3cc(C(F)(F)F)cc(Cl)c3n2)cc1	0	82	0	75	0	0	59	77	86	58	0
COc1ccc(-c2ccc(NC(=O)c3ccco3)cc2)nn1	-	94	90	91	83	0	90	90	99	96	68
Cc1ccc(O)c(NC(=O)c2ccc3c(c2)C(=O)N(Cc2cccnc2)C3=O)c1	-	86	0	0	0	0	0	0	0	0	0
O=C(COC(=O)c1ccc([N+](=O)[O-])s1)NC(=O)NCc1ccccc1	0	0	66	87	0	0	75	84	0	0	0
O=C(Sc1cccc2cccnc12)c1ccccc1Br	-	0	0	0	0	0	-	-	-	-	-
COCCN1C(=O)CN(S(C)(=O)=O)CC1(C)C(=O)NC(C)C (centres undefined)	-	-	-	-	0	0	-	-	-	-	-
SMILES	PPC-1+TRAIL kill	SENP7 block	SENP8 block-1	SENP6 inh	TRAIL sens C8	SENP8 block-2	SENP8 confirm	SENP6 conf	SENP7 conf	Casp3 SENP sel	Luc interf
CC1=CC(c2ccccc2)=Nc2ccc(C)cc2N1	0	0	0	60.1	0	0	55.4	0	66.4	81.3	80.1
Cc1cc(C)nc(N/N=C/c2sccc2C)n1	0	0	0	0	0	0	-	-	-	-	-
COc1cc(/C=C2\SC(=S)N(NC(C)=O)C2=O)ccc1OC(=O)c1ccco1	-	0	0	0	0	0	-	-	-	-	-
O=C(COC(=O)c1nc(Cl)ccc1Cl)NC1CCCCC1	-	0	0	0	0	0	-	-	-	-	-
N#Cc1ccc(Oc2ccc(-c3nc4ccccc4nc3-c3ccccc3)cc2)cc1C#N	0	0	0	0	0	0	-	-	-	-	-
CC(C)CN1C(=O)c2ccc(C(=O)Nc3ccccc3C(=O)O)cc2C1=O	-	0	82	87	0	0	88	88	98	88	89
Cc1ccc(S(=O)(=O)N2CCN(C(C)CC(=O)O)CC2)cc1 (centres undefined)	0	0	0	0	0	0	-	-	-	-	-
O=C(c1cc(-c2cccc(O)c2)on1)N1CCOCC1	0	0	0	63	0	0	0	0	70	78	59
Cc1c(C#N)c(O)[nH]c(=O)c1N=Nc1ccc(S(N)(=O)=O)cc1	-	0	0	51.2	0	0	0	0	71.1	75.2	51.8
COc1cc(/C=N/N2CCOCC2)ccc1OC(=O)c1ccco1	0	70	0	60	0	0	60	57	88	67	77
O=C(Nc1nc2ccc(Br)cc2s1)c1ccco1	-	63	58	75	0	0	0	64	90	69	0
O=C(N/N=C/c1ccc[nH]1)c1ccc(O)cc1	0	0	0	0	0	0	-	-	-	-	-
COc1ccc(N=Nc2c(C)[nH][nH]c2=O)cc1	0	64	0	69	0	0	50	52	84	80	53
COc1cccc(-c2noc(-c3cccnc3)n2)c1	0	79.0	58.4	81.1	0	0	0	67.7	90.9	84.3	52.2
O=C(Nc1ccc(N2CCCC2)c(Cl)c1)c1ccc([N+](=O)[O-])cc1	0	0	0	0	0	0	-	-	-	-	-
CC1(C(=O)NS(=O)(=O)c2ccc3ccccc3c2)CCN1C(=O)Cc1ccc(-c2ccccc2)cc1 (centres undefined)	-	-	-	-	0	0	-	-	-	-	-
Cc1c(C(=O)Nc2ccc(N3CCOCC3)cc2)oc2ccccc12	0	67	0	70	0	0	0	59	62	54	0
O=C(Nc1nc2ccccc2s1)c1ccc(F)cc1	0	93	85	88	0	0	0	87	100	86	0
CCCS(=O)(=O)c1cnc(C2COc3ccccc3O2)nc1N (centres undefined)	-	94	87	93	0	0	82	92	100	96	0
COc1cc(/C=N/N2C(=O)c3ccccc3C2=O)ccc1O	0	0	0	0	0	0	-	-	-	-	-
